From PubChem BioAssay (EPA / NIEHS) come the findings set out here.

The structures appear in SMILES notation. Calls of active or inactive are those of the source. How the source made its calls: active means hit-call score of the fitted dose curve at least 0.9, where 1 is the maximum; inactive means score below 0.9.

For the assay, the target named is Transcriptional activator Myb (Homo sapiens) (UniProt P10242). The assay can be described thus: ATG_Myb_CIS: Attagene CIS-FACTORIAL HepG2 Assay for human Myeloblastosis (Myb) Proto-Oncogene Transcription Factor (AID 2282986). The settings on record: HepG2 Attagene CIS-FACTORIAL Myb reporter transcription; actives raise or lower the signal. Put shortly: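 Steps: transfect HepG2 with cis-regulated reporter units; dose with chemical for 24 h; isolate RNA, reverse-transcribe, PCR-amplify and FAM-label reporter sequences; digest with HpaI; resolve by capillary electrophoresis. Activity fitted in both directions relative to DMSO.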
Transcriptional activator Myb (Homo sapiens), sequence (P10242 whole entry, looked up): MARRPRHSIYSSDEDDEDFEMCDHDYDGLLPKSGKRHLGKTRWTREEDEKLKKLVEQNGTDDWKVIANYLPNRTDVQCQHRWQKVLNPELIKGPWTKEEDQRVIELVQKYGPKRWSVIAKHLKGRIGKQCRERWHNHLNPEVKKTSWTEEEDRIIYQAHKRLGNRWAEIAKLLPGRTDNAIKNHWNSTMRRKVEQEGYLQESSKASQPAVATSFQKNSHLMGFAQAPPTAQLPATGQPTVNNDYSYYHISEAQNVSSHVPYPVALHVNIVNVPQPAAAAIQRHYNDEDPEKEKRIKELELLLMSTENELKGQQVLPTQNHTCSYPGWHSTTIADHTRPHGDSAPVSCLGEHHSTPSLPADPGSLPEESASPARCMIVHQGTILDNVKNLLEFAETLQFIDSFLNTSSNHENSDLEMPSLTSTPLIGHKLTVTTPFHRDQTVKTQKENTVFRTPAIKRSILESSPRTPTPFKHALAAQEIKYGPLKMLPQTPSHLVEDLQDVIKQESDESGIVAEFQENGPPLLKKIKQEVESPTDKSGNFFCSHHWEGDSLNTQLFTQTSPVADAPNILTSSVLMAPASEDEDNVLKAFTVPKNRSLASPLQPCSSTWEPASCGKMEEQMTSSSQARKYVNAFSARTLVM
`CCCCOC(=O)C(C)O` (stereo not drawn): the compound was classed as inactive. As to `CCCCCCCCCCCC(=O)Cl`, the result was inactive.

On to `c1ccc(C[P+](c2ccccc2)(c2ccccc2)c2ccccc2)cc1`, for which the compound was classed as inactive. Regarding `O=C(Cl)c1ccc(Cl)cc1Cl`, the compound was classed as inactive. Regarding `O=S(=O)(O)CCC(F)(F)C(F)(F)C(F)(F)C(F)(F)C(F)(F)C(F)(F)C(F)(F)C(F)(F)F`, the result was inactive. `OCCCc1cccnc1`: the call was inactive. On to `CC(C)CCCC(C)CCO` (stereo not drawn), for which the compound was called inactive. In the case of `CCc1ccc(C)nc1`, the compound was classed as inactive.

For `CCN=C1C=CC(=C(c2ccc(N(CC)CC)cc2)c2ccc(N(CC)CC)cc2)c2ccccc21`, the compound was classed as inactive. For the compound `CC(C)C(=O)OCc1ccccc1`, the call was inactive. As to `CCCCCCCCCCCCC[N+](C)(C)Cc1ccccc1`, the compound was called inactive. Take `OC(O)C(F)(F)C(F)(F)F`: the compound was classed as inactive.

Regarding `C[Si](C)O[Si](C)C`, the result was inactive. The same measure for `COC(=O)c1ccc(C=O)cc1`: “inactive”; for `NCC(F)(F)C(F)(F)C(F)(F)C(F)(F)C(F)(F)C(F)(F)C(F)(F)C(F)(F)F`: “inactive”.

Consider `OCC(O)CC(F)(F)C(F)(F)C(F)(F)C(F)(F)F` (stereo not drawn), for which the outcome was inactive. Regarding `O=C(O)CCC(F)(F)C(F)(F)C(F)(F)C(F)(F)C(F)(F)C(F)(F)C(F)(F)F`, the result was inactive. Take `CCCCCC/C=C/CCCCCCCC(=O)O`: the compound was called inactive. Take `C=CC(=O)OCCC(F)(F)C(F)(F)C(F)(F)C(F)(F)F`: the result was inactive. Turning to `O=C(O)C(F)(F)C(F)(F)C(F)(F)OC(F)(C(F)(F)F)C(F)(F)F`, the call was inactive. As for `C=CCOC(=O)CC(C)C`, the call was inactive. In the case of `CCN(CC)c1ccc2c(c1)Oc1cc(N(CC)CC)ccc1C21OC(=O)c2ccccc21`, the result was inactive.

`CCOCOCC`: the compound was called inactive.
